Laboratory results from PubChem BioAssay (NCATS).
Several values for one entry are separate records, joined by “and”; a condition that tells them apart may be missing. Equal entries are not always repeated. Inconclusive results are not listed. Entries that show only a call come without a potency. Unmarked numbers belong to inactive results. Activity calls are given as the source filed them. The call rests on the fitted dose curve; in most records, active means well fitted curve in the direction sought with a large enough effect; inconclusive means small, poorly fitted or top-dose-only effect, or another doubt; inactive means no such curve, though single readings can be large; an effect the other way counts as inactive or inconclusive.

Legend:
UISO = test: qHTS assay to identify novel small-molecules to repurpose for Merkel cell carcinoma treatment (AID 1296009); settings: MCC and control cell lines, CellTiter-Glo viability, 72 h; series mostly up to 46 µM; further: nearly all actives have a fitted effect of over 60% in size
Outline: (§1)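 Dose-response viability screen; 72 hr exposure at 37 degree celsius; CellTiter-Glo added, 10 min room temperature, luminescence read; RLUs scaled between no-cell and DMSO wells.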

WaGa = test: as above; settings: MCC and control cell lines, CellTiter-Glo viability, 72 h; series mostly up to 46 µM
Outline: as §1

C33A = test: Primary qHTS to identify gynecologic anti-cancer compounds using libraries of approved drugs and bioactive compounds (AID 1345084); settings: Gynecologic cancer cell panel viability, ATPlite luminescence, 48 h; series mostly up to 57.5 µM; further: nearly all actives have a fitted effect of over 55% in size
Outline: (§2)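 ATP-based viability (ATPlite), 1,000 cells/well, 16 h pre-incubation, 48 h compound at 37 C, 5% CO2, 15 min RT before read.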

CAOV3 = test: as above; settings: Gynecologic cancer cell panel viability, ATPlite luminescence, 48 h; series mostly up to 57.5 µM
Outline: as §2

CASKI = test: as above; settings: Gynecologic cancer cell panel viability, ATPlite luminescence, 48 h; series mostly up to 57.5 µM
Outline: as §2

Es-2 = test: as above; settings: Gynecologic cancer cell panel viability, ATPlite luminescence, 48 h; series mostly up to 57.5 µM
Outline: as §2

HeLa = test: as above; settings: Gynecologic cancer cell panel viability, ATPlite luminescence, 48 h; series mostly up to 57.5 µM
Outline: as §2

Hek293T = test: as above; settings: Gynecologic cancer cell panel viability, ATPlite luminescence, 48 h, control line for the selectivity index; series mostly up to 57.5 µM
Outline: as §2

JEG-3 = test: as above; settings: Gynecologic cancer cell panel viability, ATPlite luminescence, 48 h; series mostly up to 57.5 µM
Outline: as §2

OV90 = test: as above; settings: Gynecologic cancer cell panel viability, ATPlite luminescence, 48 h; series mostly up to 57.5 µM
Outline: as §2
Potency means the concentration at half of the fitted maximal effect.

SMILES	Potency (UISO)	Potency (WaGa)	Potency (C33A)	Potency (CAOV3)	Potency (CASKI)	Potency (Es-2)	Potency (HeLa)	Potency (Hek293T)	Potency (JEG-3)	Potency (OV90)
C#C[C@]1(O)CC[C@H]2[C@@H]3CCC4=CC(=O)CC[C@@H]4[C@H]3CC[C@@]21C	inactive	inactive	inactive	inactive	inactive	inactive	3.55 µM (active)	inactive	inactive	
Cc1cc(=O)n(-c2ccccc2)n1C	inactive	inactive	inactive	inactive	inactive	inactive	inactive	inactive	inactive	inactive
CC(C)(C)NC(=O)[C@@H]1CN(Cc2cccnc2)CCN1C[C@@H](O)C[C@@H](Cc1ccccc1)C(=O)N[C@H]1c2ccccc2C[C@H]1O	inactive	inactive	inactive	inactive	inactive	inactive	inactive	inactive	inactive	inactive
O=C(O)CNC(=O)c1ccccc1	inactive	inactive	inactive	inactive	inactive	inactive	inactive	inactive	inactive	inactive
COC(=O)[C@@H]1CC2=CC(=O)CC[C@]2(C)[C@@]23O[C@@H]2C[C@@]2(C)[C@@H](CC[C@@]24CCC(=O)O4)[C@H]13	inactive	inactive	inactive	inactive	inactive	inactive	inactive	inactive	inactive	inactive
OC[C@H]1O[C@H](O[C@]2(CCl)O[C@H](CCl)[C@@H](O)[C@@H]2O)[C@H](O)[C@@H](O)[C@H]1Cl	inactive	inactive	inactive	inactive	inactive	inactive	inactive	inactive	inactive	inactive
CCCCCCc1ccc(O)cc1O	inactive	inactive	inactive	inactive	inactive	inactive	inactive	inactive	inactive	inactive
COc1cc2c(cc1OC)[C@@H]1CC(=O)[C@@H](CC(C)C)CN1CC2	inactive	inactive	inactive	inactive	inactive	inactive	inactive	inactive	inactive	inactive
CNC(=O)CN(CCN(CCN(CC(=O)[O-])CC(=O)NC)CC(=O)[O-])CC(=O)[O-].O.[Gd+3]	inactive	inactive	inactive	inactive	inactive	inactive	inactive	inactive	inactive	inactive
CCOc1ccc(NC(=O)CC(C)O)cc1 (stereo not drawn)	inactive	inactive	inactive	inactive	inactive	inactive	inactive	inactive	inactive	inactive
CC(C)n1nc(-c2cc3cc(O)ccc3[nH]2)c2c(N)ncnc21	9.44 µM (active)	2.99 µM (active)	0.794 µM (active)	1.58 µM (active)	8.91 µM (active) and 15.8 µM (active)	3.16 µM (active) and 2.24 µM (active)	17.8 µM (active) and 14.1 µM (active)	3.98 µM (active)	inactive	5.01 µM (active) and 2.82 µM (active)
CCCCC(=O)O[C@]1(C(=O)CO)CC[C@H]2[C@@H]3CCC4=CC(=O)CC[C@]4(C)[C@H]3[C@@H](O)C[C@@]21C	inactive	inactive	inactive	inactive	inactive	inactive	inactive	inactive	inactive	inactive
c1ccc(CNCCNCc2ccccc2)cc1	inactive	inactive	inactive	inactive	inactive	inactive	inactive	inactive	inactive	inactive
CN=C(NC#N)Nc1ccc(C2=NNC(=O)CC2C)cc1 (stereo not drawn)	inactive	inactive	inactive	inactive	inactive	inactive	inactive	inactive	inactive	inactive
CC(=O)Oc1ccc(C(=C2CCCCC2)c2ccc(OC(C)=O)cc2)cc1	inactive	inactive	inactive	inactive	inactive	inactive	inactive	inactive	inactive	
C[C@H](CCC(=O)O)[C@H]1CC[C@H]2[C@@H]3C(=O)C[C@@H]4CC(=O)CC[C@]4(C)[C@H]3CC(=O)[C@]12C	inactive	inactive	inactive	inactive	inactive	inactive	inactive	inactive	inactive	inactive
COc1cc(/C=C/C(=O)O[C@H]2CC[C@]34C[C@]35CC[C@]3(C)[C@@H]([C@H](C)CCC=C(C)C)CC[C@@]3(C)[C@@H]5CC[C@H]4C2(C)C)ccc1O	inactive	inactive	inactive	inactive	inactive	inactive	inactive	inactive	inactive	inactive
O=C1OC2(c3ccc(O)cc3Oc3cc(O)ccc32)c2ccccc21	inactive	inactive	inactive	inactive	inactive	inactive	inactive	inactive	inactive	inactive
COC(=O)CCc1ccc(OCC(O)CNC(C)C)cc1 (stereo not drawn)	inactive	inactive	inactive	inactive	inactive	inactive	inactive	inactive	inactive	inactive
C[C@]12CC[C@H]3[C@@H](CCC4=CC(=O)CC[C@@]43C)[C@@H]1CC[C@@H]2C(=O)CO	inactive	inactive	inactive	inactive	inactive	inactive	3.55 µM (active)	inactive	inactive	inactive
